The results in this text go back to PubChem BioAssay.

The inhibition is the drop in the measured response relative to a control, in per cent.

Unmarked numbers belong to inactive results. For part of these data: Entries with a potency or affinity are not part of this list. Activity calls are given as the source filed them. Unless noted, no rule for the calls is given here.

Assay [1] can be described thus: antimalarial activity against Dd2 strain (AID 2302;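 active = growth inhibition above 50% at the single 2 µM test dose, taken to imply half-maximal potency below 2 µM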;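 also: 0% = DMSO untreated growth and 100% = chloroquine plus artemisinin killed control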). The note with it: P. falciparum Dd2 in RBCs, LDH growth readout, 72 h; at 2 µM; hits give high values.
Assay [2] can be described thus: human hepatoma cell viability loss – ATP luminescence, cytotoxicity control for P. falciparum antimalarial project, primary screen (AID 2303;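 active = inhibition above 50%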;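 also: 0% = DMSO wells and 100% = digitonin-killed cells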). As to conditions: HepG2 viability, 24-48 h, at 10 µM, hits give high values.
The target of assay [3] is L-lactate dehydrogenase (Plasmodium falciparum (isolate CDC / Honduras)) (UniProt Q27743). Briefly: PfLDH activity inhibition – cell lysate, 3D7 strain, counter-screen for P. falciparum growth inhibition project (AID 2304).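 Also: 0% = vehicle and 100% = reference inhibitor.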 The note with it: P. falciparum 3D7 crude extract, LDH APAD/NBT absorbance; at 2 µM; hits give high values.
Sequence of L-lactate dehydrogenase (Plasmodium falciparum (isolate CDC / Honduras)) (Q27743 whole entry, looked up): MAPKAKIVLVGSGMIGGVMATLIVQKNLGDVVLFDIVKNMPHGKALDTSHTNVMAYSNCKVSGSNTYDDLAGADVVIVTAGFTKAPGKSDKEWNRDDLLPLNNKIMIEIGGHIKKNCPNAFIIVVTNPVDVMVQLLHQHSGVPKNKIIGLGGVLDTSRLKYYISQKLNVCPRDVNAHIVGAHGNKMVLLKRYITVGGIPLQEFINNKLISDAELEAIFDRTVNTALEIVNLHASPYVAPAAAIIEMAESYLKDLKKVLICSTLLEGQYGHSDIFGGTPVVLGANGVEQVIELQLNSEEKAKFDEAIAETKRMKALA
The nature of assay [4]: inhibition of 3D7 malaria parasite growth – strain 3D7 (AID 2306).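 Also: 0% = DMSO wells and 100% = chloroquine plus artemisinin control wells.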 The note with it: P. falciparum 3D7 erythrocytic growth, LDH absorbance, 72 h; at 2 µM; hits give high values.
Assay [5] has as its target Calcium-dependent protein kinase 1 (Plasmodium falciparum (isolate 3D7)) (UniProt P62344). The assay is described as follows: PfCDPK1 kinase inhibitors, biochemical, TCAMS library (AID 1159585; cut-off not given, nearly all actives have IC50 up to about 0.98 µM;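 also: inhibitors leave more ATP so luminescence rises with inhibition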). As to conditions: recombinant PfCDPK1, Kinase-Glo ATP depletion luminescence.
Assay [6] deals with Plasmodium falciparum protein kinase 6 (PK6, PF3D7_1337100) (UniProt Q8IDW1). Briefly: PfPK6 kinase inhibitors, biochemical, TCAMS library (AID 1159586). The note with it: recombinant PfPK6, Kinase-Glo ATP depletion luminescence. (Kinase-Glo measures the ATP left after a reaction by luminescence.)
Sequence of Plasmodium falciparum protein kinase 6 (PK6, PF3D7_1337100) (Q8IDW1 1-305): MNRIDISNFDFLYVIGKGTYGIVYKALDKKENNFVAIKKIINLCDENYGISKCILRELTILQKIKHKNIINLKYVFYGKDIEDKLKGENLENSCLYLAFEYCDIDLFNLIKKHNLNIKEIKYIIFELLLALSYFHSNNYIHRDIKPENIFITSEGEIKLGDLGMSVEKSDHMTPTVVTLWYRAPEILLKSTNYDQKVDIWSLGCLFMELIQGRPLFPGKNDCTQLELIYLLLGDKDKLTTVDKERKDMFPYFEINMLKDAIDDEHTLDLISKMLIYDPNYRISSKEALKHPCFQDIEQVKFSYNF
Assay [7] has as its target Protein kinase 7 (PK7), Plasmodium falciparum 3D7 (PF3D7_0213400) (UniProt Q7YTF7). Briefly: inhibition of Plasmodium PK7 catalytic activity – biochemical, TCAMS antimalarial set, Kinase-Glo luminescence (AID 1159587). The note with it: recombinant PfPK7, Kinase-Glo ATP depletion luminescence.
For assay [8], the target named is Calcium-dependent protein kinase 4 (Plasmodium falciparum (isolate 3D7)) (UniProt Q8IBS5). The assay is described as follows: PfCDPK4 kinase inhibitors, biochemical, TCAMS library (AID 1159588; cut-off not given, nearly all actives have IC50 up to about 0.91 µM). As to conditions: recombinant PfCDPK4, Kinase-Glo ATP depletion luminescence.
Sequence of Calcium-dependent protein kinase 4 (Plasmodium falciparum (isolate 3D7)) (Q8IBS5 whole entry, looked up): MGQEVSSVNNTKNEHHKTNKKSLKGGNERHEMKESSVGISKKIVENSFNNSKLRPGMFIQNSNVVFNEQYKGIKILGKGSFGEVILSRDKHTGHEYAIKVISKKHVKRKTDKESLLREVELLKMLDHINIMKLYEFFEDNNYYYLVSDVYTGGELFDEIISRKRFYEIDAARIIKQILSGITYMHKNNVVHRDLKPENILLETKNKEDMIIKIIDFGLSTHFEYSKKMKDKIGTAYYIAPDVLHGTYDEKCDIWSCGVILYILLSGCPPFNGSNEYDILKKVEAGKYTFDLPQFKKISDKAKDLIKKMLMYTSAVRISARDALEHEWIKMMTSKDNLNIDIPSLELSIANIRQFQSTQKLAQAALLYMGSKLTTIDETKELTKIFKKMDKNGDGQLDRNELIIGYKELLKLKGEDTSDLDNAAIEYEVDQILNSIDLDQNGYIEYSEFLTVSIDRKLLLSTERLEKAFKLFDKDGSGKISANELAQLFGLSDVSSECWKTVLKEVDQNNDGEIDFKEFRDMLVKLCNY

Sequence of Protein kinase 7 (PK7), Plasmodium falciparum 3D7 (PF3D7_0213400) (Q7YTF7 1-343): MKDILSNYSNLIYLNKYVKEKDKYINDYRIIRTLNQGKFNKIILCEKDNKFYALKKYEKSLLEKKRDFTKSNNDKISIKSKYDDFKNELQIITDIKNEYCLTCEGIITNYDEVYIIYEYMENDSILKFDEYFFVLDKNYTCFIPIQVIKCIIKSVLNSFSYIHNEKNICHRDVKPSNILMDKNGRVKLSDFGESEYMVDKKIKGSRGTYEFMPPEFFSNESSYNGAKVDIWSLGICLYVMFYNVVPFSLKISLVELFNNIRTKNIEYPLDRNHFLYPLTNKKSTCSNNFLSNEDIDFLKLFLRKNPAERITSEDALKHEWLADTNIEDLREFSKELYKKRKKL
Sequence of Calcium-dependent protein kinase 1 (Plasmodium falciparum (isolate 3D7)) (P62344 whole entry, looked up): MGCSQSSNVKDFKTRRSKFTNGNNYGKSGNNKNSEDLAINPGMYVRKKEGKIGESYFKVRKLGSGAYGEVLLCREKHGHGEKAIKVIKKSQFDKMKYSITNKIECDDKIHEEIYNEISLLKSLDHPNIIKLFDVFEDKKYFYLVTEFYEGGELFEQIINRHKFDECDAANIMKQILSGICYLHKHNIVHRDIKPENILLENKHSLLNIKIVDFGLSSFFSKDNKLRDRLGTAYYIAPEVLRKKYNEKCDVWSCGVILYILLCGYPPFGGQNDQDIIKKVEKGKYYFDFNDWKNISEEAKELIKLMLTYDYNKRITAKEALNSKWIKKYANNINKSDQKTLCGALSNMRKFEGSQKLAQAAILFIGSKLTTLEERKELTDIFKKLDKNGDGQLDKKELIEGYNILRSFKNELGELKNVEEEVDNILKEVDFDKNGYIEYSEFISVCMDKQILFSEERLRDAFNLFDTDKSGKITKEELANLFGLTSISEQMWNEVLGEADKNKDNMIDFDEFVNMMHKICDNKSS

Regarding `COc1cccc(NC(=O)NC2CCN(c3ccnc(Nc4ccc(F)cc4)n3)C2)c1` (centres undefined), the figures for the growth inhibition in assay [1] and in assay [4] were 71% (active) and 100% (active), respectively. Moreover, the inhibition is 9% in assay [2] and -2% in assay [3]. Besides, the outcome in assay [5], in assay [6], in assay [7] and in assay [8] was inactive.

Regarding `CC[C@H](C)[C@@H](C(=O)N1CCOCC1)N1CC[C@H](NS(=O)(=O)CC(C)(C)c2ccc(Cl)cc2)C1=O`, the growth inhibition in assay [1] is 95% (active); in assay [4] it was 101% (active). Moreover, the inhibition in assay [2] is -1%; in assay [3] it was 1%. The outcome in assay [5], in assay [6], in assay [7] and in assay [8] was inactive.

For `Cc1cc(NN=Cc2cccc([N+](=O)[O-])c2)c2ccc(F)cc2n1`, the values for the growth inhibition in assay [1] and in assay [4] were 98% (active) and 101% (active), respectively. Also, the inhibition was -18% in assay [2] and -8% in assay [3]. Besides, the result in assay [5], in assay [6], in assay [7] and in assay [8] was inactive.

For the compound `COc1ccc(CCNCc2cc3c(C(C)(C)C)nn(-c4ccc(Cl)cc4)c3[nH]c2=O)cc1OC`, the values for the growth inhibition in assay [1] and in assay [4] were 99% (active) and 100% (active), respectively. Moreover, the inhibition in assay [2] is 13%; in assay [3], 5%. The result in assay [5], in assay [6], in assay [7] and in assay [8] was inactive.

For the compound `O=S(=O)(Nc1cccc(CCN2CCC(N3CCCCC3)CC2)c1)c1ccc(-c2ccccc2)cc1`, the growth inhibition in assay [1] was 49%; in assay [4] it was 100% (active). Besides, the inhibition in assay [2] was 76% (active); in assay [3] it was 1%. Moreover, the outcome in assay [5], in assay [6], in assay [7] and in assay [8] was inactive.

As to `CCc1ccc(CN(CCCOc2cccc(CC(=O)NCc3cnc[nH]3)c2)Cc2ccc(-n3ccnc3)cc2)cc1`, the growth inhibition in assay [1] was 28%; in assay [4], 99% (active). The inhibition is 1% in assay [2] and -2% in assay [3]. The result in assay [5], in assay [6], in assay [7] and in assay [8] was inactive.

As to `FC(F)(F)c1ccc2nc(-c3ccc(-c4cccc(CN5CCCCC5)c4)cc3)[nH]c2c1`, the growth inhibition is 99% (active) in assay [1] and 100% (active) in assay [4]. Moreover, the results for the inhibition in assay [2] and in assay [3] were 22% and 2%, respectively. The outcome in assay [5], in assay [6], in assay [7] and in assay [8] was inactive.

Consider `CC(C)(C)c1ccc2nc(-c3ccc(/C=C/C(=O)NCc4ccc(Cl)c(Cl)c4)cc3)[nH]c2c1`, for which the growth inhibition is 17% in assay [1] and 97% (active) in assay [4]. Moreover, the inhibition is 41% in assay [2] and 0% in assay [3]. Further, the result in assay [5], in assay [6], in assay [7] and in assay [8] was inactive.

As for `O=C(Nc1ccc(Cl)cc1)c1cccc(S(=O)(=O)NC2CCN(CC3CCCCC3)CC2)c1`, the values for the growth inhibition in assay [1] and in assay [4] were 11% and 92% (active), respectively. In addition, the inhibition is 67% (active) in assay [2] and 0% in assay [3]. Further, the outcome in assay [5], in assay [6], in assay [7] and in assay [8] was inactive.

For the compound `O=C(NC1CC1)c1ccc(N2CCC(c3ccccc3)CC2)nc1`, the values for the growth inhibition in assay [1] and in assay [4] were 92% (active) and 93% (active), respectively. For the same compound, the figures for the inhibition in assay [2] and in assay [3] were 16% and 1%, respectively. Besides, the result in assay [5], in assay [6], in assay [7] and in assay [8] was inactive.

Take `O=C(NCCCCN1CCC[C@@H]2c3cccc(O)c3CC[C@@H]21)c1ccc(-c2ccccc2)cc1`: the values for the growth inhibition in assay [1] and in assay [4] were 4% and 93% (active), respectively. The values for the inhibition in assay [2] and in assay [3] were 18% and 3%, respectively. For the same compound, the result in assay [5], in assay [6], in assay [7] and in assay [8] was inactive.

Turning to `N[C@@H](CCNCc1ccc(-c2cccnc2)cc1)Cc1ccc(F)c(F)c1`, the values for the growth inhibition in assay [1] and in assay [4] were 57% (active) and 98% (active), respectively. Besides, the inhibition in assay [2] was 45%; in assay [3], 2%. The outcome in assay [5], in assay [6], in assay [7] and in assay [8] was inactive.

For `CC(=O)Nc1ccc(CN2CCC(NC(=O)c3cc(-c4ccc(N(C)C)cc4)cs3)C2)cc1` (centres undefined), the growth inhibition is 1% in assay [1] and 83% (active) in assay [4]. Also, the inhibition in assay [2] was 15%; in assay [3], 5%. Moreover, the result in assay [5], in assay [6], in assay [7] and in assay [8] was inactive.

For the compound `Cc1cc(N[C@@H](Cc2ccccc2)C(=O)NC2CCCC2)nc(NCCOc2ccccc2)n1`, the values for the growth inhibition in assay [1] and in assay [4] were 48% and 98% (active), respectively. The inhibition in assay [2] was 40%; in assay [3], 0%. The result in assay [5], in assay [6], in assay [7] and in assay [8] was inactive.

With `O=c1cc(NCCCNCc2ccc3c(c2)OC(F)(F)O3)[nH]c2ccccc12`, the growth inhibition was 94% (active) in assay [1] and 100% (active) in assay [4]. The inhibition was -9% in assay [2] and -6% in assay [3]. Further, the result in assay [5], in assay [6], in assay [7] and in assay [8] was inactive.

In the case of `O=c1cc(NCCCNCc2cccc(SC(F)(F)F)c2)[nH]c2ccccc12`, the growth inhibition in assay [1] is 94% (active); in assay [4], 100% (active). Besides, the figures for the inhibition in assay [2] and in assay [3] were -9% and 6%, respectively. The outcome in assay [5], in assay [6], in assay [7] and in assay [8] was inactive.

For `O=C(NCC1CC1)C1CCN(C(c2ccccc2)c2cc(F)cc(F)c2)CC1` (centres undefined), the results for the growth inhibition in assay [1] and in assay [4] were 95% (active) and 99% (active), respectively. In addition, the inhibition is -3% in assay [2] and 9% in assay [3]. The outcome in assay [5], in assay [6], in assay [7] and in assay [8] was inactive.

Regarding `COc1cc2nc(N3CCC(CNC(=O)c4ccc(OC(F)(F)F)cc4)CC3)nc(N)c2cc1OC`, the growth inhibition in assay [1] is 98% (active); in assay [4], 100% (active). The results for the inhibition in assay [2] and in assay [3] were 16% and -3%, respectively. In addition, the result in assay [5], in assay [6], in assay [7] and in assay [8] was inactive.
